Bioassay records from PubChem BioAssay.
Rab9 promoter act: activators of Rab9 promoter; AID 485297; Huh7 Rab9 promoter-luciferase reporter, luminescence, 24 h; actives 2.8% (n = 320,000); Potency, µM (series often up to 9.22 µM), for inactives: at the top dose activation, negative = inhibition, most hits filed as activators; also: % of control where 0% means no effect; nearly all actives have a fitted effect of over 60% in size
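Measured in stably transfected Huh7 cells bearing a Rab9 promoter–luciferase construct: 24 h compound treatment at 37 °C, followed by luminescence detection.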
NPC1 prom act: NPC1 promoter activation | Potency, µM (highest dose often 9.22 µM), for inactives: at the highest dose activation, actives largely listed as activators | actives 2.4% (n = 320,000) | Huh7 NPC1 promoter luciferase reporter, 24 h; also: % of control where 0% means no effect; nearly all actives have a fitted effect of over 60% in size
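In 1536-well qHTS, Huh7 cells harboring an NPC1 promoter–luciferase construct received compound for 24 h; activation was quantified by luminescence following luciferase reagent addition.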
ELG1 genotoxic: inducers of genotoxicity in HEK293T ELG1-luciferase cells; HEK293T ELG1-luciferase reporter, luminescence, 16 h; Potency, µM (titrated, usually from 46 µM), for inactives: at the highest dose activity change, positive = activation, actives largely listed as activators; actives 1.3% (n = 330,000); also: % of control where 0% means no effect; nearly all actives have a fitted effect of over 60% in size
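Step 1: seed 2,000 HEK293T ELG1-luciferase cells per well. Step 2: add compound or DMSO, incubate 16 hr at 37 °C. Step 3: ONE-Glo, 30 min at room temperature, read luminescence.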
FLuc counter: counter-screen for miR-21 project: firefly luciferase inhibitors or activators. P08659. purified FLuc, Km substrates, luminescence inhibition. Potency, µM (series often up to 57.5 µM), without a hit: at the highest dose activity change, negative = inhibition, most hits filed as inhibitors. actives 6.9% (n = 360,000). AID 588342;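 also: plate controls were vehicle for no effect and reference inhibitor for full effect; nearly all actives have a fitted effect of over 55% in size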
Target sequence (P08659 whole entry, looked up): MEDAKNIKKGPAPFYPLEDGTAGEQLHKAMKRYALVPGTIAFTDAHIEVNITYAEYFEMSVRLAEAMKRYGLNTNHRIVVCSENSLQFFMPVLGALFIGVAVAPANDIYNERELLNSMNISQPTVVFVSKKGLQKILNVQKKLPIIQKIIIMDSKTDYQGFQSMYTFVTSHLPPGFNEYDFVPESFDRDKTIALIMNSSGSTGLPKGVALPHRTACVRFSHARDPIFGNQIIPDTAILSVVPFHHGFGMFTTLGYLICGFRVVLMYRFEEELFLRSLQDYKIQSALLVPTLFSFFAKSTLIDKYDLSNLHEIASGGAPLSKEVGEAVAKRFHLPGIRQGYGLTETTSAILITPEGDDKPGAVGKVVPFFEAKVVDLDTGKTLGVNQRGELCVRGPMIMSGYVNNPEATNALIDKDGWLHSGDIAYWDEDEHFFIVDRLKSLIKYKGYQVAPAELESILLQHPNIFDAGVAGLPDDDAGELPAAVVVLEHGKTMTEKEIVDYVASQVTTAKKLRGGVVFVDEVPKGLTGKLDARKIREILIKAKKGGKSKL
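Biochemical qHTS of compounds, final roughly 60 µM downward over six points, against 10 nM purified firefly luciferase using Km concentrations of substrates (10 uM D-luciferin, 10 uM ATP) in Tris acetate pH 7.5 buffer; luminescence output.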
ELG1 repair inh: ELG1-dependent DNA repair inhibition | HEK293T ELG1-luciferase reporter, luminescence, 16 h; DNA damage induced by 5-fluorouridine | Potency, µM (titrated, usually from 46.1 µM), for the others: at the highest dose activity change, negative = inhibition, most hits filed as inhibitors | actives 2.3% (n = 330,000) | AID 504467; also: % is scaled to controls: 0 for no effect and ±100 for the full control effect; nearly all actives have a fitted effect of over 55% in size
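Luminescence from the luciferase reporter, measured 30 min after ONE-Glo reagent at room temperature, was the read-out. Beforehand, 2,000 cells per well were exposed for 16 hr at 37 °C to 5-fluorouridine together with compound or vehicle.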
SMN2 splice up: SMN2 splice variant enhancement. HEK293 SMN2-luciferase splicing reporter, luminescence, 30-36 h. Potency, µM (highest dose often 46.1 µM), inactives show top-dose activity change, positive = activation, most hits filed as activators. actives 2.8% (n = 210,000). AID 1458; also: % of control where 0% means no effect; nearly all actives have a fitted effect of over 55% in size
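HEK293 cells carry an SMN2 minigene-luciferase reporter in which exon 7 inclusion puts luciferase in frame. Cells were seeded at 2000 cells/well, attached for 10-12 hours, then exposed to compounds for 30-36 hours at 37C before ONE-Glo luminescence.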
* = called active by the depositor; u = inconclusive; x = no result given; [ ] = another dose, or the depositor's remark. Shown are actives, neighbours in structure and some others; about 9.4% of the full set was active somewhere. Calls follow the shape of the dose curve; as a rule, active = well fitted curve in the direction sought with a large enough effect; inconclusive = small, poorly fitted or top-dose-only effect, or another doubt; inactive = no such curve, though single readings can be large; an effect the other way counts as inactive or inconclusive. Potency is read from the fitted curve at half-maximal effect.

SMILES	Rab9 promoter act	NPC1 prom act	ELG1 genotoxic	FLuc counter	ELG1 repair inh	SMN2 splice up
COc1ccc(-c2nn(-c3ccccc3)cc2/C=C(\CC(=O)O)c2nc3ccccc3s2)cc1OC	-1%	3%	2%	9.5µM*	1%	-5%
COc1ccccc1CNC(=O)CSc1nc(=O)[nH]c2c1CCCC2	x	x	x	1%	x	x
COC(=O)c1cc2c(-c3ccccc3)cc3ccccn3c-2c1C(=O)OC	1%	-2%	-10%	-10%	23µM*	-16%
COc1ccc(C)cc1-n1nnc(C(=O)Nc2cccc(SC)c2)c1C	x	x	x	-3%	x	x
COc1cccc(/C=C/C(=O)c2ccc[nH]2)c1	3.2µM*	3.2µM*	3.7µM*	2.1µM*	u	u
Cc1nc2nc(-c3ccc(F)cc3)cn2nc1C	0.28µM*	u	1.6µM*	2.1µM*	u	x
Cc1oc(C(C)(C)C)cc1C(=O)Nc1ccc(C(=O)O)cc1	u	u	17%	17µM*	u	u
COc1ccc(CC(=O)Nc2sc3c(c2C(=O)Nc2c(C)cccc2C)CCCCC3)cc1	x	x	x	3%	x	-4%
COc1cc(CNc2ccc(N3CCCC3)cc2)ccc1OCc1ccccc1F	19%	13%	13%	u	u	18µM*
NCC1CCC(C(=O)O)CC1 (stereo not drawn)	x	x	x	x	x	1%
CCOC(=O)c1cc2c(nc1N)CCCC2	7%	0%	0%	-3%	0%	x
Cn1nccc1C(=O)Nc1sc2c(c1C(N)=O)CCCC2	u	25%	u	9.5µM*	-1%	5%
CCCN1C=CC(=C2C(=O)c3ccccc3C2=O)C=C1	0.0003µM*	3.2e-05µM*	-7%	0.067µM*	u	-79%
C/C(=N/OC(=O)c1ccc(C(F)(F)F)cc1)c1oc(C)nc1C	3%	0%	2%	12µM*	21%	x
CCCc1cc(C(=O)NCc2ccc(OC)cc2)no1	25%	26%	16%	u	u	24%
CCN1C(=O)/C(=C/N2CCc3ccccc32)SC1=S	3.2µM*	2.8µM*	6.5µM*	u	u	10µM*
Cc1cc(C)cc(NC(=O)CSc2nnc(-c3ccccc3C)o2)c1	u	u	13%	x	2%	18%
Brc1ccc2oc3c(N4CCOCC4)ncnc3c2c1	u	u	15%	15µM*	u	19%
O=c1nc(N/N=C/C=C/c2ccccc2)cn[nH]1	0.35µM*	0.5µM*	2.1µM*	4.8µM*	u	x
CCOC(=O)c1nc(NCc2ccc(Cl)cc2)c2c(C)noc2n1	x	x	x	-1%	x	x
Cc1cccc(C(=O)O/N=C(\N)c2ccccn2)c1	4µM*	1.6µM*	2.6µM*	0.27µM*	u	x
O=C(Cc1ccccc1)N/N=C/c1cc(Br)cc(Br)c1O	0%[1.84 µM]	-9%	7%	u	6.5µM*	x
COc1ccccc1/C=N/NC(=O)c1csc(C)c1C	28%	14%	12%	3.4µM*	u	23%
Cc1cc(=O)[nH]c(N/N=C/c2ccccc2Cl)n1	19%	15%	5%	-12%	u	x
CCCCCC(=O)Nc1ccc(S(=O)(=O)NC2=NCCCCC2)cc1	-1%	2%	-2%	5%	-1%	x
SMILES	Rab9 promoter act	NPC1 prom act	ELG1 genotoxic	FLuc counter	ELG1 repair inh	SMN2 splice up
COc1ccc(CN(Cc2cc3cc4c(cc3[nH]c2=O)OCO4)C(=O)NC2CCCCC2)cc1	-1%	-8%	1%	5%	16µM*	-7%
COc1ccc(-c2noc(-c3cccnc3)n2)cc1OC	3.5µM*	u	u	15µM*	u	u
C=CCC(C)(O)C#Cc1ccccc1 (stereo not drawn)	x	x	x	x	x	-1%
CCOC(=O)c1sc(NC(=O)CSc2ncn(-c3ccccc3)n2)nc1C	0%	-1%	0%	1%	0%	-2%
O=CN1CCN(C(=O)c2ccc(-c3nc4ccccc4s3)s2)CC1	1.1µM*	1.8µM*	u	11µM*	u	x
C/C(=N\NC(=O)c1cccc(C)c1)c1cccc(NC(=O)c2ccco2)c1	-5%	1%	3%	15µM*	9%	4%
Oc1ccccc1/C=N/N1CCN(c2ccccn2)CC1	2.8µM*	u	u	13µM*	u	x
Cc1cccc2cc(/C=N/NC(=O)c3ccccc3O)c(Cl)nc12	-5%	1%	-10%	u	23µM*	-39%
Clc1ccc2nc(CSc3nncn3-c3ccccc3)cn2c1	1%	-2%	0%	5%	-3%	-8%
CCOc1ccc(OCCSc2nc3ccccc3[nH]2)cc1	2%	2%	8%	u	-21%	-111%
Cc1cccc(-n2c(=S)[nH]c3sc4c(c3c2=O)CCc2ccccc2-4)c1	4%	0%	-11%	7.6µM*	u	-8%
CCS(=O)(=O)Nc1cc(-c2nc3cccnc3s2)ccc1C	24%	3.5µM*	2.9µM*	9.5µM*	u	11µM*
CCOc1ccccc1CNC(=O)c1ccc2c(c1)sc1nc(-c3cccc(OC)c3)cn12	x	x	x	-11%	x	x
NS(=O)(=O)c1ccc(CCNC(=O)c2cc(-c3ccc(Br)cc3)nc3ccccc23)cc1	-1%	-8%	-9%	u	u	11%
CCOC(=O)c1c(NC(=O)C2=C(C)NC(=S)NC2c2ccc(C)cc2)sc(C)c1C (stereo not drawn)	-3%	-8%	-9%	7%	u	-11%
O=C(Nc1nc2ccc(F)cc2s1)C1CCCO1 (stereo not drawn)	2.2µM*	1.1µM*	u	6.7µM*	u	16µM*
Fc1cccc(CSc2nc3ncccc3[nH]2)c1	u	24%	-1%	u	u	16%
Nc1c(C(=O)Nc2ccccc2F)sc2nc3c(cc12)CCCCCC3	x	x	x	-5%	x	8%
O=C(O)CNC(=O)c1ccc([N+](=O)[O-])cc1	x	x	x	x	x	7%
Cc1oc(-c2ccccc2F)nc1Cn1c(SCc2cccc(Cl)c2)nc2ccncc21	x	x	x	u	x	10%
COc1cc(C2Nc3cccc4cccc(c34)N2)cc(OC)c1OC(C)=O	2%	-2%	5%	17µM*	-4%	4%
O=C(O)CSc1ccc(NC(=O)Nc2ccccc2F)cc1	2%	-2%	2%	12µM*	13%	x
COc1cc(COCC(O)CN2CCN(CCN3C(=O)c4cccc5cccc(c45)C3=O)CC2)cc(OC)c1OC (stereo not drawn)	-10%	3%	1%	-2%	12µM*	-26%
COc1cccc(-c2cc(=O)c3ccc(OC)cc3o2)c1	x	x	x	x	x	13µM*
